The values below come from PubChem BioAssay (NCATS).

Where “and” joins values, the source holds several entries; their conditions need not be identical. Equal entries are not always repeated. Inconclusive results are not listed. Calls of active or inactive are those of the source. Unless noted, calls come from the whole dose curve; as a rule, active = well fitted curve in the direction sought with a large enough effect; inconclusive = small, poorly fitted or top-dose-only effect, or another doubt; inactive = no such curve, though single readings can be large; an effect the other way counts as inactive or inconclusive.

The nature of experiment [1]: Cell Viability - Hek293 (AID 427;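 active = compounds whose dose-response curve shows a full or clear partial loss of cell viability, called from curve shape rather than a numeric limit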;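 note: potency is the fitted concentration of half-maximal effect; cells exposed to compound for 40 hours at 37 °C before reading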). To be noted: qHTS. A digest of the protocol: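 HEK293 cells in complete medium were exposed to compound for 40 hr at 37 °C, then cellular ATP was read by CellTiter-Glo luminescence. Data were normalized to DMSO (basal) and 100 uM tamoxifen (100% inhibition), and AC50 came from Hill fits.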
(qHTS replaces the single test concentration by a dilution series.)

The nature of experiment [2]: Cell Viability - N2a (AID 540).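 Note: plate controls were DMSO alone for no effect and tamoxifen control for full effect; nearly all actives have a fitted effect of over 45% in size.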 To be noted: N2a mouse neuroblastoma cell viability; activity change, negative = cytotoxicity: at 92.2 µM (top of the series). A digest of the protocol: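 Cytotoxicity was scored as loss of cellular ATP in N2a cells, a mouse neuroblastoma line. Compounds are applied in a qHTS concentration series for 40 hr at 37 °C.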
Experiment [3] is described as follows: Cell Viability - H-4-II-E (AID 543). Note: nearly all actives have a fitted effect of over 35% in size. Note: potency is the fitted concentration of half-maximal effect. Particulars: H-4-II-E rat hepatoma viability; series mostly up to 92.2 µM. A digest of the protocol: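 Cells seeded at 1500 per well and rested 5 hr; compounds added; 40 hr incubation at 37 °C; CellTiter-Glo added, 20 min at room temperature; luminescence read. Hill-equation fits gave AC50.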
Experiment [4] is described as follows: Cell Viability - SH-SY5Y (AID 544).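 For viability change, negative = cytotoxic: 0% = DMSO alone and -100% = 100 µM tamoxifen.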 Note: nearly all actives have a fitted effect of over 55% in size. Note: potency is the fitted concentration of half-maximal effect. To be noted: SH-SY5Y neuroblastoma cell viability; viability change, negative = cytotoxic: at 92.2 µM (top of the series). A digest of the protocol: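 Cells were plated at 1500 per well and allowed 5 hr at 37 °C. Compounds were added across a concentration range and incubated 40 hr at 37 °C. CellTiter-Glo was added for 20 min at room temperature before luminescence reading.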

The nature of experiment [5]: Cell Viability - Renal Proximal Tubule (AID 545).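 Note: 0% = DMSO only and -100% = 100 µM tamoxifen; nearly all actives have a fitted effect of over 40% in size.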 Particulars: renal proximal tubule cells viability, primary cells of rat origin; activity change, negative = cytotoxicity: at 91.7 µM (top of the series). A digest of the protocol:
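Luminescent ATP signal (CellTiter-Glo) served as the viability read-out after 40 hr compound exposure of freshly isolated rat proximal tubule cells at 37 °C. Concentration-dependent ATP loss was fitted with the Hill equation to give AC50.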

Experiment [6] in a line: MultiTox-Fluor Cytotoxicity Assay - LYMP1-002 - Dead Cells (AID 960).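 Note: cells exposed to compound for 16 h at 37 °C; 0% = DMSO and 100% = tetraoctylammonium bromide; nearly all actives have a fitted effect of over 60% in size.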 Particulars: LYMP1-002 lymphoblastoid cells, dead-cell protease fluorescence; series mostly up to 46.1 µM. The procedure, abridged: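 Cells were plated, rested 5 hr, then treated with compound dilution series for 16 hr at 37 C. After adding substrate reagent and 60 min at room temperature, dead-cell protease fluorescence gave concentration-response curves fitted by the Hill equation.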

Experiment [7] in a line: Cell Viability - LYMP2-005 (AID 967).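 Note: cells exposed to compound for 24 h at 37 °C; plate controls were DMSO only for no effect and 92 µM tetraoctylammonium bromide control for full effect.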 To be noted: LYMP2-005 lymphoblastoid cell viability; series mostly up to 92.2 µM. A digest of the protocol:
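Acute cytotoxicity is scored as a concentration-dependent drop in intracellular ATP in human lymphoblastoid LYMP2-005 cells after 24 h compound treatment. ATP is quantified by luciferase luminescence, and AC50 is derived by Hill-equation modelling.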

A short description of experiment [8]: Cell Viability - LYMP2-010 (AID 981).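 Note: cells exposed to compound for 24 hours at 37 °C; nearly all actives have a fitted effect of over 55% in size.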 Note: potency is the fitted concentration of half-maximal effect. Particulars: LYMP2-010 lymphoblastoid cell viability, qHTS; series mostly up to 92.2 µM. The procedure, abridged:
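Steps: seed 2500 LYMP2-010 cells per well; incubate 5 hr at 37 C; add compound; incubate 24 hr at 37 C; add CellTiter-Glo, wait 30 min at room temperature; read luminescence. Concentration-response fitted to Hill equation for AC50.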

A short description of experiment [9]: qHTS assay for small molecule agonists of retinoid X receptor alpha signaling (AID 588544; calls by dose curve). To be noted: HEK293T RXRa-UAS-bla, beta-lactamase reporter, 18 h; 530 nm emission.
Experiment [10] deals with Retinoic acid receptor RXR-alpha (Homo sapiens) (UniProt P19793). The experiment is described as above. To be noted: HEK293T RXRa-UAS-bla, beta-lactamase reporter, 18 h; series mostly up to 76.7 µM.
A short description of experiment [11]: qHTS assay for small molecule disruptors of the mitochondrial membrane potential - 1 hr assay (AID 651754; calls by dose curve; note: % is set by controls: 0 for no effect and ±100 for the full control effect; nearly all actives have a fitted effect of over 35% in size). To be noted: series mostly up to 92.2 µM. A digest of the protocol: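 Loss of mitochondrial potential shifts the cationic dye from red mitochondrial aggregates to green cytoplasmic monomers. Cells (HepG2) are treated with compound for 1 hr before a 30 min dye incubation at 37C.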

Experiment [12] in a line: qHTS assay for small molecule disruptors of the mitochondrial membrane potential - 5 hr assay (AID 651755; calls by dose curve; note: % is set by controls: 0 for no effect and ±100 for the full control effect; nearly all actives have a fitted effect of over 40% in size). To be noted: JC-1-type ratio dye; series mostly up to 92.2 µM. The procedure, abridged:
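Seed HepG2 overnight, add compound, incubate 5 hr at 37C and 5% CO2, stain 30 min with Mito-MPS, then measure monomer (490/535 nm) and aggregate (540/590 nm) fluorescence.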

A short description of experiment [13]: qHTS assay for small molecule agonists of the antioxidant response element (ARE) signaling pathway measured by Nrf2-dependant transcriptional activity (AID 720636; active = well fitted curve in the direction sought with a large enough effect in the repeat runs; an effect the other way counts as inactive or inconclusive;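 note: HepG2 cells with an ARE-driven luciferase reporter; % of control where 0% means no effect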). To be noted: ARE-luc HepG2, Nrf2 luciferase reporter, 16 h; series mostly up to 92.4 µM. A digest of the protocol:
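Nrf2-dependent transcription is measured in ARE-luc HepG2 cells: compound is applied for 16 hr at 37 C after a 6 hr attachment period, and luciferase activity is quantified by luminescence using ONE-Glo.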

Experiment [14] has as its target Nuclear receptor subfamily 1 group I member 2 (Rattus norvegicus) (UniProt Q9R1A7). The experiment can be described thus: qHTS assay for small molecule activators of the rat pregnane X receptor (rPXR) signaling pathway (AID 651751; call rule not given here; note: 0% is about no effect). Particulars: rPXR reporter cells, luciferase (One-Glo), 24 h.
A short description of experiment [15]: Cell Viability - LYMP2-004 (AID 966).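 Note: plate controls were DMSO only for no effect and tetraoctylammonium bromide control for full effect; nearly all actives have a fitted effect of over 65% in size.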 To be noted: LYMP2-004 lymphoblastoid cell viability, qHTS; series mostly up to 92.2 µM. The procedure, abridged:
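qHTS cytotoxicity: human lymphoblastoid line, 24 hr compound treatment, 37 C, complete medium. Viability read as cellular ATP via luciferase luminescence; tetraoctylammonium bromide served as positive control.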

Experiment [16] can be described thus: Cell Viability - LYMP2-009 (AID 968).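 Note: cells exposed to compound for 24 h at 37 °C; 0% = DMSO alone and the full-kill end = tetraoctylammonium bromide at 92 µM; nearly all actives have a fitted effect of over 55% in size.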 Particulars: LYMP2-009 lymphoblastoid cell viability; series mostly up to 92.2 µM.
Experiment [17] in a line: Cell Viability - LYMP2-015 (AID 971).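 Note: 0% = DMSO only and full effect = 92 µM tetraoctylammonium bromide; nearly all actives have a fitted effect of over 55% in size.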 Particulars: LYMP2-015 lymphoblastoid cell viability; series mostly up to 92.2 µM. A digest of the protocol: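 Cells are seeded at 2500 per well and incubated 5 hr at 37 C. Compounds are added across a concentration series for 24 hr at 37 C. CellTiter-Glo is added, and luminescence is read after 30 min at room temperature.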
Experiment [18] can be described thus: Cell Viability - LYMP2-017 (AID 972). Particulars: LYMP2-017 lymphoblastoid cell viability; series mostly up to 92.2 µM. A digest of the protocol:
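Cytotoxicity is scored as a concentration-dependent drop in cellular ATP in a human lymphoblastoid line after 24 hr treatment at 37 C. Values are AC50s from Hill-equation modelling.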

Experiment [19] can be described thus: Cell Viability - LYMP2-006 (AID 978).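 Note: cells exposed to compound for 24 hours; % is set by controls: 0 for no effect and ±100 for the full control effect; nearly all actives have a fitted effect of over 60% in size.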 To be noted: LYMP2-006 lymphoblastoid cell viability, qHTS; series mostly up to 92.2 µM. The procedure, abridged: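 Cells are seeded at 2500 per well and rested 5 hr at 37 C. Compounds are added across a concentration series for 24 hr at 37 C, after which ATP is quantified by luciferase luminescence.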
Experiment [20] deals with Thyroid hormone receptor beta (Homo sapiens) (UniProt P10828). The experiment can be described thus: qHTS assay for small molecule agonists of thyroid hormone receptor beta signaling (AID 588545; calls by dose curve;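 note: 0% = DMSO only and 100% = 10 nM T3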). Particulars: TR-UAS-bla GripTite HEK 293, beta-lactamase ratio, agonist mode, 18 h; series mostly up to 76.7 µM. A digest of the protocol:
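Beta-lactamase reporter activity under TR response element control is measured in HEK 293 cells after 18 hrs compound exposure. Signal is ratiometric CCF4 fluorescence, 460/530 nm.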

Sequence of Retinoic acid receptor RXR-alpha (Homo sapiens) (P19793 whole entry, looked up): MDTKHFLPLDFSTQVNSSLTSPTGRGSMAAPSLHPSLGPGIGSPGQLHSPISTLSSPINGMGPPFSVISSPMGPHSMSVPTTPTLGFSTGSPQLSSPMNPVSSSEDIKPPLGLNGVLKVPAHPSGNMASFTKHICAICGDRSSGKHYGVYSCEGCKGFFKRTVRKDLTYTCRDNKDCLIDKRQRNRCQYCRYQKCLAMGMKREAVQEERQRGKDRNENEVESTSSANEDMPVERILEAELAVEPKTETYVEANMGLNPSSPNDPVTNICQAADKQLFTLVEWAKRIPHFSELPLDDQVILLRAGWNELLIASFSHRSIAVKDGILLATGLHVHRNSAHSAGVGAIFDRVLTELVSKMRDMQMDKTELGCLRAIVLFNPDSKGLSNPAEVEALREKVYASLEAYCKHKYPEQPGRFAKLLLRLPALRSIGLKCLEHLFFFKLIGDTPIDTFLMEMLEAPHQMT
Sequence of Nuclear receptor subfamily 1 group I member 2 (Rattus norvegicus) (Q9R1A7 whole entry, looked up): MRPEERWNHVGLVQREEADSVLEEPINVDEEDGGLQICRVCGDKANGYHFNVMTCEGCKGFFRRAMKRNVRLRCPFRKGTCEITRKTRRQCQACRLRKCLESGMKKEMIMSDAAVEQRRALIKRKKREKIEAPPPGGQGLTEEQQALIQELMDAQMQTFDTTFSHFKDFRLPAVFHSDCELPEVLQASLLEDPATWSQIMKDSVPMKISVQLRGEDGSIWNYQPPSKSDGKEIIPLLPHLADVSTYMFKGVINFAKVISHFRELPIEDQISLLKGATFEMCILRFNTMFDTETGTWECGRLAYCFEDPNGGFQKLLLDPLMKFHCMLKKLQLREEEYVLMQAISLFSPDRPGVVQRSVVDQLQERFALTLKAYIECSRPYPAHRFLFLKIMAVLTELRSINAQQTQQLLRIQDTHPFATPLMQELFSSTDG
Sequence of Thyroid hormone receptor beta (Homo sapiens) (P10828 whole entry, looked up): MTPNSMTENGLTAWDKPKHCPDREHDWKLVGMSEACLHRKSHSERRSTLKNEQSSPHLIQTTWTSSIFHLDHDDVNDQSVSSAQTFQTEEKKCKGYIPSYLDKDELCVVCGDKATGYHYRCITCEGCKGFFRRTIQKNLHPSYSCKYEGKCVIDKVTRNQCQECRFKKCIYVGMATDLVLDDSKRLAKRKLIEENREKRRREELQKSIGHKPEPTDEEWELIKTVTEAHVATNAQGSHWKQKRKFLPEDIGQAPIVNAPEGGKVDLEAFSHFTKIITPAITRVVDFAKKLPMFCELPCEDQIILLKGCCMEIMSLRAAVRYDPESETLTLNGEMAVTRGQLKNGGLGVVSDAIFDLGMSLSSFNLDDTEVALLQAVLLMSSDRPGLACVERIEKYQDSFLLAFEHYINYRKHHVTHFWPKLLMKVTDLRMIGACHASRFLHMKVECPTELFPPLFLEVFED

`O=CC(=O)c1ccccc1`: in experiment [1], the Potency is > 92 µM (inactive). For the same molecule, the activity change, negative = cytotoxicity in [2] is 5.07% (inactive). The Potency entry in [3], in experiment [4], in [5], in [6], in [7] and in [8] was “inactive” each time. The Potency entry in experiment [10], in [11], in experiment [12] and in experiment [13] was “inactive” in each case. Besides, the max response in experiment [9] was -0.232%; in experiment [14] it was 11.8% (inactive).
As to `Cc1cc(=O)oc2cc(O)cc(O)c12`, the Potency in experiment [1] was > 92 µM (inactive). For the same molecule, the activity change, negative = cytotoxicity in [2] was -0.482% (inactive). Besides, the Potency entry in [3], in experiment [4], in experiment [5], in experiment [6], in [15] and in [7] was “inactive” in each case. The Potency result in [16], in experiment [17], in experiment [18], in [19], in [8] and in experiment [20] was “inactive” throughout. The Potency entry in experiment [13] is “inactive”. Moreover, the max response in experiment [14] was -2.67% (inactive).
Take `Brc1cc(Oc2cc(Br)c(Br)c(Br)c2Br)c(Br)c(Br)c1Br`: in experiment [1], the Potency is > 92 µM (inactive). Also, the activity change, negative = cytotoxicity in [2] is -25% (inactive). The Potency entry in experiment [3], in experiment [5], in experiment [6], in experiment [15], in experiment [7] and in experiment [16] was “inactive” throughout. Also, the Potency entry in experiment [17], in experiment [18], in [19], in experiment [8], in [10] and in [20] was “inactive” each time. The Potency result in [11], in [12] and in experiment [13] was “inactive” each time. Moreover, the max response in [9] is 21.6%; in experiment [14] it was 2.26% (inactive) and 7.81% (inactive).
`c1ccc(SCCSc2ccccc2)cc1`: in [1], the Potency was > 92 µM (inactive). Also, in experiment [2], the activity change, negative = cytotoxicity was 8.64% (inactive). For the same molecule, the Potency result in [3], in [4], in experiment [5], in [6], in experiment [15] and in experiment [7] was “inactive” each time. In addition, the Potency result in [16], in [17], in [18], in [19], in experiment [8] and in experiment [10] was “inactive” each time. Also, the Potency result in experiment [20] and in experiment [12] was “inactive” in each case. Moreover, the max response in experiment [9] is -9.01%.
With `CC(=O)OC(C(=O)c1ccccc1)c1ccccc1` (stereo not given), the Potency in experiment [1] was > 92 µM (inactive). For the same molecule, the activity change, negative = cytotoxicity in [2] is -7.31% (inactive). Further, the Potency entry in experiment [3], in experiment [4], in experiment [5], in experiment [6], in [15] and in experiment [7] was “inactive” each time. Also, the Potency result in experiment [16], in experiment [17], in [18], in [19], in experiment [8] and in experiment [10] was “inactive” each time. Besides, the Potency entry in [20], in [12] and in experiment [13] was “inactive” throughout. Moreover, the max response in experiment [9] was -6.96%; in experiment [14], 1.59% (inactive).
As for `O=C(OCC1CO1)C1CCCCC1C(=O)OCC1CO1` (stereo not given), in [2], the activity change, negative = cytotoxicity was 2.77% (inactive). In addition, the Potency in experiment [3] was 50.1 µM (active); in experiment [4], 25.1 µM (active); in experiment [8], 50.1 µM (active). Also, the Potency entry in experiment [5], in [11] and in experiment [12] was “inactive” each time. Also, the max response in [14] is 1.33% (inactive).
Regarding `O=[N+]([O-])c1ccccc1Nc1ccccc1`, the Potency in experiment [1] is > 92 µM (inactive). The activity change, negative = cytotoxicity in experiment [2] was -9.33% (inactive). The Potency entry in experiment [3], in [4], in [5], in experiment [6], in experiment [15] and in [7] was “inactive” in each case. Besides, the Potency result in experiment [16], in experiment [17], in experiment [18], in experiment [19], in [8] and in experiment [10] was “inactive” each time. In addition, the Potency entry in experiment [12] and in [13] was “inactive” in each case. For the same molecule, the max response was -18.5% in [9] and -3.61% (inactive) in experiment [14].
Turning to `c1ccc(Nc2cccc3ccccc23)cc1`, the Potency in experiment [1] was > 92 µM (inactive). The Potency entry in experiment [3], in experiment [4], in [5], in experiment [15], in experiment [7] and in experiment [16] was “inactive” in each case. Further, the Potency entry in [17], in experiment [18], in experiment [19], in experiment [8], in experiment [10] and in experiment [20] was “inactive” each time. In addition, in experiment [9], the max response was -7.08% and 4.25%.
